Screening results as filed in PubChem.
EP2 modulator – EP2 receptor modulators, cAMP readout, primary screen, cell-based, HTRF cAMP, PGE2 stimulation. EP2-expressing cells, cAMP HTRF FRET, PGE2 co-stimulation. induction, % at 25 µM. Prostaglandin E2 receptor EP2 subtype (Homo sapiens), P43116. 260,000 tested, 0.83% active;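 active = compounds whose cAMP rise, as percent of the full-agonist control response, exceeds 60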;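 note: rat C6 glioma line stably carrying human EP2 under a CMV promoter; the protocol text gives 20 µM as final concentration; 100% = response of wells given 1 µM PGE2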
Target sequence (P43116 whole entry, looked up): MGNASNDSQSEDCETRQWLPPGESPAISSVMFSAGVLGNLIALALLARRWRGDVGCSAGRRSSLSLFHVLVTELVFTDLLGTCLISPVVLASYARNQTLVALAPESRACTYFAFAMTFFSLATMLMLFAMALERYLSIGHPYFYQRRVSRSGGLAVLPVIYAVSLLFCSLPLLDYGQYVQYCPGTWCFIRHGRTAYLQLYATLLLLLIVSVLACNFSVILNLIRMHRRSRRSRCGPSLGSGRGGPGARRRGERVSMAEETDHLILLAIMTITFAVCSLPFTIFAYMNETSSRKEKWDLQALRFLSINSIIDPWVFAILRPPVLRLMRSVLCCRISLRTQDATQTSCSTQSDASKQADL
EP2 antag – human EP2 receptor antagonists, primary screen, TR-FRET cAMP, C6 glioma cells | C6 glioma cells expressing human EP2; cells stimulated with saturating PGE2 | inhibition, % at 25 µM | 260,000 tested, 0.52% active;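 active = percent inhibition above 40 after rounding to a whole number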;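 note: rat C6 glioma host cells with rolipram phosphodiesterase inhibitor present; the protocol text gives 20 µM as final concentration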
S1P3 antagonist – S1P3 receptor antagonists, primary screen, cell-based; CHO S1P3 NFAT-BLA reporter, FRET fluorescence, antagonist mode; inhibition, % at 4.98 µM; 170,000 tested, 0.27% active; AID 485, 2006;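 active = inhibition above the plate cutoff, the mean inhibition of test wells on that plate plus 3 SD, cut at about 28% in these data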;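 note: cells challenged with S1P at its EC80 of 0.8 µM; blue over green emission ratio from cleaved BLA substrate after 4 h stimulation; 0% = S1P-stimulated wells and 100% = unstimulated DMSO-only wells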
Target sequence (Q99500 whole entry, looked up): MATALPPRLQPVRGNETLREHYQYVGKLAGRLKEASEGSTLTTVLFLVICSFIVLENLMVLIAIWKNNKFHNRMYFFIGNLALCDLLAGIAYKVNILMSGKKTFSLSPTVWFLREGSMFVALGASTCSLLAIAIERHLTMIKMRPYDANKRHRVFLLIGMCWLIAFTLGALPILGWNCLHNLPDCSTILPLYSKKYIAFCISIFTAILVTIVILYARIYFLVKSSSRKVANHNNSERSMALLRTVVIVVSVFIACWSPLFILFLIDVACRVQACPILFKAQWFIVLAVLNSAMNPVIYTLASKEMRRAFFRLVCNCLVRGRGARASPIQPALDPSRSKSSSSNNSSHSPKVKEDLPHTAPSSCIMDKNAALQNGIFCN
Cl transport mod – KCC2 cotransporter modulators, thallium flux, primary screen, cell-based, HEK293 KCC2, FluoZin-2 fluorescence, MLSMR; AID 1456, 2008; KCC2 cells, thallium flux FluoZin-2 fluorescence; B-score of Tl+ flux slope (higher = more flux/activation; lower = inhibition) at 10 µM; 190,000 tested, 2.2% active;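 active = thallium flux slope and its plate-corrected score both differing from the plate sample mean at a set confidence after two filtering rounds, in either direction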;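 note: slope of fluorescence scaled to starting intensity during 10 to 20 s after thallium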
KCC2 sec1 – KCC2 modulators in sodium-free buffer, confirmation, cell-based, HEK293 KCC2, thallium flux, secondary assay; shares compounds with Cl transport mod; FluoZin2 fluorescence; active compounds read high; normalised thallium flux (F/F0 slope) at 10 µM; 3,700 tested, 15% active;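 active = thallium flux slope above the same plate's solvent-only control mean plus 3 SD; inconclusive = the two replicate wells disagree; inactive = no significant difference from solvent-only control wells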
KCC2 bumet counter – thallium flux persisting under bumetanide in KCC2 cells, confirmation, counter-screen for KCC2 modulator project, cell-based, HEK293 KCC2, FluoZin2, secondary assay 3. shares compounds with Cl transport mod. AID 1714, 2009. 3,700 tested, 49% active. normalized thallium flux at 10 µM. HEK293-KCC2 + bumetanide/ouabain; active compounds read high;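 active = thallium entry rate above the same plate's blocked-transporter control wells by more than 3 SD; inconclusive = the two repeat wells disagree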;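 note: raw slope of fluorescence over initial fluorescence between 10 and 20 s after thallium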
KCC2 sec2 – KCC2 modulators without ouabain present, confirmation, cell-based, HEK293 KCC2, thallium flux, FluoZin2, secondary assay 2 | shares compounds with Cl transport mod | thallium flux FluoZin2 fluorescence; actives lie on both sides; F/F0 rise rate, 10–20 s post-thallium | normalized thallium flux at 10 µM | 3,700 tested, 23% active | AID 1715, 2009;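 active = thallium flux slope more than 3 SD above or below the plate's solvent-only control mean, mostly below; inconclusive = the two repeat wells disagreed; inactive = no significant shift from solvent-only controls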;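 note: raw slope with 0.1% DMSO as baseline and bumetanide as block control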
HEK293 Tl flux – thallium flux modulation in parental HEK cells, confirmation, counter-screen for KCC2 modulator project, cell-based, counterscreen 1. HEK293 parental cells, thallium flux FluoZin2, ouabain; baseline-ratio fluorescence slope, 10–20 s after thallium. 3,700 tested, 46% active. thallium flux rate (normalised fluorescence) at 10 µM. shares compounds with Cl transport mod;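 active = thallium flux rate significantly above the same plate's solvent-only control wells, beyond their mean plus 3 SD; inconclusive = the two replicate wells gave conflicting results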
KCC2 ouabain – KCC2 inhibitors and activators, ouabain retest, confirmation, HEK-KCC2 cells | shares compounds with Cl transport mod | HEK293-KCC2, thallium flux FluoZin2 fluorescence; bidirectional: low = inhibitor, high = activator | raw Tl+ flux slope (below DMSO = inhibition, above = activation) at 10 µM | 3,700 tested, 48% active;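 active = thallium flux slope beyond 3 SD from same-plate DMSO control mean in most replicates, usually higher, sometimes lower; inconclusive = repeat tests gave conflicting results; inactive = no significant difference from controls in most replicates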;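 note: slope of initial-normalized fluorescence between seconds 10 and 20 after thallium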
HEK293 Tl flux2 – native HEK Tl+ uptake effects, second counter-screen – HEK cells, counterscreen 2, counter-screen for KCC2 modulator project, confirmation; HEK293 parental, thallium flux FluoZin-2 fluorescence slope; thallium flux slope at 10 µM; 3,700 tested, 33% active; shares compounds with Cl transport mod;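 active = thallium flux slope above the same plate's solvent-control mean plus 3 SD in both duplicate wells; inconclusive = duplicate wells that disagreed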;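 note: run without ouabain in cells lacking the KCC2 cotransporter; slope of fluorescence scaled to its starting value between 10 and 20 s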
Active calls of the source: *; ? = inconclusive; nt = no result shown. A selection: hits, their analogues and other compounds. The true share with any hit is near 3.1%.

SMILES	EP2 modulator	EP2 antag	S1P3 antagonist	Cl transport mod	KCC2 sec1	KCC2 bumet counter	KCC2 sec2	HEK293 Tl flux	KCC2 ouabain	HEK293 Tl flux2
C=C(C)CNC(=S)N/N=C/c1c(F)cccc1F	6.4	7.0	-14.7	15.8*	0.0204*	0.0479*	?	0.0229*	0.0303*	0.025*
CCOc1ccc(C2C(=O)N(C3CCCCC3)CC(=O)N2CC2CCCO2)cc1OC (configuration not stated)	-1.7	nt	nt	nt	0.0167	0.0048	0.0282	0.00724	0.0157	0.0106
COc1cc(C(=S)N2CCOCC2)cc(OC)c1OC(=O)Cc1ccc(F)cc1	5.3	1.5	4.5	-4.31*	0.00918	0.00689	0.028*	0.00392	0.0159*	0.0114
CCc1ccc(-n2c(SCC(=O)NC(C)CC)nnc2-c2ccccn2)cc1 (configuration not stated)	-7.0	9.4	nt	nt	nt	nt	nt	nt	nt	nt
Cc1ccc(CNC(=O)CS(=O)Cc2nc(-c3ccccc3C)oc2C)cc1 (configuration not stated)	8.0	8.7	-0.6	-2.6	nt	nt	nt	nt	nt	nt
Cc1cc(C)nc(N2CCC(C(=O)NC3CCC(C)CC3)CC2)n1 (configuration not stated)	7.3	12.8	nt	nt	nt	nt	nt	nt	nt	nt
N#CCSc1ncccc1-c1nc2ccccc2[nH]1	-22.4	12.8	nt	-0.411	nt	nt	nt	nt	nt	nt
Cc1ccccc1OCC(O)CN1CCN(C)CC1 (configuration not stated)	15.9	6.3	-8.0	0.401	nt	nt	nt	nt	nt	nt
S=c1[nH]c(-c2ccccc2)cn1/N=C/c1ccc(Br)cc1	-79.8	3.0	-3.9	54.5*	0.0112*	0.0396*	0.0319	0.0165*	0.0481*	0.0111*
O=C1OC(c2ccc(O)cc2)(c2ccc(O)cc2)c2ccccc21	41.4	15.7	-17.2	10.8*	0.00569	0.00957*	0.0349	0.00773	0.0248*	0.0117
COc1cccc(CC(=O)N[C@@H](C)Cn2nnc3ccccc32)c1	2.7	8.3	nt	nt	nt	nt	nt	nt	nt	nt
O=C(Nc1ccc(N2CCN(C(=O)c3ccco3)CC2)cc1)c1ccccc1Cl	1.4	9.3	nt	nt	nt	nt	nt	nt	nt	nt
CCCOc1ccc(C2C(=O)N(C3CCCCC3)CC(=O)N2CCCOCC)cc1OC (configuration not stated)	7.4	nt	nt	nt	0.0155	0.00453	0.0271	0.00775	0.0153	0.0103
CC(C)(C)C(=O)/C=c1\[nH]c(=O)/c(=C\c2ccc(F)cc2)s1	-0.8	14.8	nt	nt	nt	nt	nt	nt	nt	nt
COc1ccccc1CN(Cc1ccc(Sc2ncccn2)o1)CC1CCCO1 (configuration not stated)	38.8	6.1	nt	nt	nt	nt	nt	nt	nt	nt
O=C(N/N=C1\C(=O)c2cccc3cccc1c23)c1ccc(O)cc1	4.3	2.6	2.1	1.66	nt	nt	nt	nt	nt	nt
CC(C)(C)OC(=O)[C@H](Cc1ccccc1)NC(=O)c1nc[nH]c1C(=O)N[C@@H](Cc1ccccc1)C(=O)OC(C)(C)C	-5.2	10.5	nt	3.41*	0.00581	0.00404	0.0321	0.00721	0.0192	0.00922
CCOCc1nnc(NC(=O)c2cnc(SC)nc2)s1	-13.8	3.6	nt	nt	nt	nt	nt	nt	nt	nt
CC12CCC(C(=O)Nc3nc4ccc(Br)cc4s3)(OC1=O)C2(C)C (configuration not stated)	2.6	0.0	-22.6	9.69*	0.0052	0.04*	?	0.0166*	0.0349*	0.0216*
COc1ccc(NC(=O)C(=O)N/N=C/c2cccnc2)c(OC)c1	-7.1	8.1	nt	7.75*	0.00582	?	0.0299	0.00861	0.0205	0.0117
COc1cc2ccccc2cc1C(=O)Nc1cccc(NC(=O)c2cccs2)c1	-64.3	9.7	nt	nt	nt	nt	nt	nt	nt	nt
COc1ccccc1CN(C(=O)c1cccs1)C(C(=O)NC1CCCCC1)c1ccco1 (configuration not stated)	23.4	12.1	nt	nt	nt	nt	nt	nt	nt	nt
CN(C)S(=O)(=O)N(CC(=O)NCCSCc1ccccc1)c1ccccc1	18.0	9.1	-4.5	-3.71*	0.00624	0.006*	0.0243*	0.00707	?	0.01
COc1ccc(N2CCN(C(=O)CSc3nc4[nH]ncc4c(=O)n3-c3cccc4ccccc34)CC2)cc1	-8.7	5.6	3.2	-4.39*	0.00594	0.00641*	0.0265*	0.00721	0.0149*	0.0106
CC(C)(C)c1csc(NNC(=O)c2ccc(Cl)cc2)n1	-27.1	6.1	-0.7	23.6*	0.0103	0.0302*	0.0346	0.0368*	0.0323*	0.0142*
SMILES	EP2 modulator	EP2 antag	S1P3 antagonist	Cl transport mod	KCC2 sec1	KCC2 bumet counter	KCC2 sec2	HEK293 Tl flux	KCC2 ouabain	HEK293 Tl flux2
CN(C)c1ccc(C(=O)c2ccc(O)cc2O)cc1	16.7	11.4	nt	-3.59*	0.00761	0.00586	0.0336	0.00747	?	0.0107
COc1ccc2nc(N3C(=O)CNC3=S)sc2c1	-32.6	2.7	3.5	3.58	nt	nt	nt	nt	nt	nt
Cc1cc2c(cc3c(=O)n(CC(N)=O)nc(C)n32)o1	-24.7	7.7	nt	nt	nt	nt	nt	nt	nt	nt
Cc1sc(NC(=O)CN2CCC(n3c(=O)[nH]c4ccccc43)CC2)c(C(N)=O)c1C	-21.6	16.2	nt	nt	nt	nt	nt	nt	nt	nt
CCCC(=O)N1CCN(c2ccc(NC(=O)c3cccnc3)cc2)CC1	-2.2	5.2	nt	nt	nt	nt	nt	nt	nt	nt
CCOC(=O)C1=C(NC(=S)NC(=O)c2ccccc2)c2ccccc2CC1(C)CC (configuration not stated)	-4.8	10.6	-16.9	5.59*	?	0.033*	0.0361	0.0151*	?	0.0113
CCN(CC)CCN1C(=O)C(=O)/C(=C(\O)c2cccc(OC)c2)C1c1cccs1 (configuration not stated)	2.7	12.6	nt	nt	nt	nt	nt	nt	nt	nt
O=C(O)CSC1=NC(=Nc2cccc(Cl)c2)C2(CCCCC2)N1c1ccccc1	24.3	5.1	-21.8	-1.1	nt	nt	nt	nt	nt	nt
CCOc1cc(/C=C(/C#N)c2ccc(F)cc2)ccc1OCc1ccc(C(=O)O)o1	-9.6	19.9	-7.7	-4.91*	0.0159	0.00405	0.0237*	0.00547*	0.0123*	?
O=S(=O)(NCc1csc(-c2cccs2)n1)c1cccc(C(F)(F)F)c1	-3.2	9.6	1.4	-5.4*	?	0.00357	0.0187*	0.0058*	0.0101*	?
COc1ccc(CCn2c(O)cc3nn(-c4nc5ccccc5s4)c(=O)c-3c2C)cc1	-10.4	10.0	-8.2	3.7*	0.00699	0.00768*	0.0301	0.0101*	0.0211	?
C/C(=N\NC(=S)Nc1ccccc1C)c1cc2ccccc2o1	-5.7	1.5	1.8	40.3*	0.00798	0.0473*	0.0475*	0.0431*	0.0518*	0.0346*
